Measurements reported in the supplement of paper PMC13380429.

Test system: Vero E6 infected with SARS-CoV-2
Assay: inhibition of SARS-CoV-2 cytopathic effect; higher = more antiviral protection, active = above 15
Settings: 48 h

Measured: inhibition of SARS-CoV-2 cytopathic effect

Cc1noc(NS(=O)(=O)c2ccc(N)cc2)c1C [sulfafurazole]
inactive: 1 nM -0.27% | 8.33 nM -1.19% | 100 nM 0.89% | 833.33 nM -1.49% | 10000 nM 0.12%

CN1C(C(=O)Nc2ccccn2)=C(O)c2sccc2S1(=O)=O [tenoxicam]
inactive: 1 nM -1.61% | 8.33 nM -5.04% | 100 nM -1.6% | 833.33 nM 0.7% | 10000 nM -2.71%

Cn1nnc(-c2ccc(-c3ccc(N4C[C@H](CO)OC4=O)cc3F)cn2)n1 [tedizolid]
inactive: 1 nM -0.87% | 8.33 nM 1.38% | 100 nM -1.69% | 833.33 nM 0.43% | 10000 nM -0.79%

N=C(N)c1ccc(OCCCCCOc2ccc(C(=N)N)cc2)cc1 [pentamidine]
inactive: 1 nM -3.18% | 8.33 nM -3.29% | 100 nM -4.34% | 833.33 nM -11.7% | 10000 nM 1.08%

CC(=O)N[C@@H](CCC(N)=O)C(=O)O [aceglutamide]
inactive: 1 nM 1.69% | 8.33 nM 3.16% | 100 nM 6.3% | 833.33 nM 1.78% | 10000 nM -5.34%

NC(=O)NC1NC(=O)NC1=O (stereo not given) [allantoin]
inactive: 1 nM -0.84% | 8.33 nM -1.51% | 100 nM -2.49% | 833.33 nM -1.11% | 10000 nM 1.18%

CCCN1CCCC[C@H]1C(=O)Nc1c(C)cccc1C [ropivacaine]
inactive: 1 nM 1.32% | 8.33 nM 1.42% | 100 nM 2.5% | 833.33 nM 3.09% | 10000 nM -1.63%

C=CC(=O)N1CCC[C@@H](n2nc(-c3ccc(Oc4ccccc4)cc3)c3c(N)ncnc32)C1 [ibrutinib]
inactive: 1 nM -2.27% | 8.33 nM -1.2% | 100 nM 0.01% | 833.33 nM -0.37% | 10000 nM 1.62%

CNC(=O)N(C)N=O [nitrosodimethylurea]
inactive: 1 nM -0.7% | 8.33 nM -0.84% | 100 nM -4.76% | 833.33 nM 1.42% | 10000 nM -2.36%

O=C1C2CCN(CC2)C1(CO)CO
inactive: 1 nM -0.42% | 8.33 nM 1.99% | 100 nM 3.09% | 833.33 nM 2.96% | 10000 nM 5.06%

CCCCCCCC(=O)N[C@H](CN1CCCC1)[C@H](O)c1ccc2c(c1)OCCO2 [eliglustat]
inactive: 1 nM 3.28% | 8.33 nM 2.4% | 100 nM -0.12% | 833.33 nM 4.02% | 10000 nM 0.05%

NCC(CC(=O)O)c1ccccc1 (stereo not given) [fenigam]
inactive: 1 nM -0.57% | 8.33 nM 0.98% | 100 nM 0.48% | 833.33 nM -0.72% | 10000 nM 1.87%

COc1ccc2cc3[n+](cc2c1OC)CCc1cc2c(cc1-3)OCO2 [berberine]
inactive: 1 nM -11.8% | 8.33 nM -10.1% | 100 nM -11% | 833.33 nM -3.86% | 10000 nM -3.62%

CC(=O)OCC(CCn1cnc2cnc(N)nc21)COC(C)=O [famciclovir]
inactive: 1 nM -0.42% | 8.33 nM -2.15% | 100 nM -3.04% | 833.33 nM -0.25% | 10000 nM -2.48%

Cc1c(C)c2c(c(C)c1OC(=O)CCC(=O)O)CC[C@@](C)(CCC[C@H](C)CCC[C@H](C)CCCC(C)C)O2 [D-alpha-tocopheryl-succinate]
inactive: 1 nM -5.51% | 8.33 nM -5.87% | 100 nM -7.06% | 833.33 nM -5.36% | 10000 nM -2.64%

COc1cccc(CN(C(=O)CC(C)(C)C)[C@H]2C[C@@H](C(=O)N3CCNCC3)N(Cc3ccc4c(c3)OCO4)C2)c1
inactive: 1 nM 7.37% | 8.33 nM 2.78% | 100 nM 5.86% | 833.33 nM -0.43% | 10000 nM -2.99%

CCc1cnn2c(NCc3ccc[n+]([O-])c3)cc(N3CCCC[C@H]3CCO)nc12 [dinaciclib]
inactive: 1 nM 1.49% | 8.33 nM -1.48% | 100 nM -3.71% | 833.33 nM -9.46% | 10000 nM -8.75%

C[n+]1c2cc(N)ccc2cc2ccc(N)cc21.Nc1ccc2cc3ccc(N)cc3nc2c1 [acriflavine]
inactive: 1 nM 2.32% | 8.33 nM 1.62% | 100 nM 1.04% | 833.33 nM -1.18% | 10000 nM -12.9%

C[C@H](Cc1ccc(OCC(=O)O)cc1)NC[C@H](O)c1cccc(Cl)c1
inactive: 1 nM -1% | 8.33 nM 0.79% | 100 nM 2.24% | 833.33 nM 0.59% | 10000 nM 0.72%

C=CCSCC1Nc2cc(Cl)c(S(N)(=O)=O)cc2S(=O)(=O)N1 (stereo not given) [althiazide]
inactive: 1 nM 0.54% | 8.33 nM 0.99% | 100 nM -0.07% | 833.33 nM -0.46% | 10000 nM 0.04%
